Measurements reported in PubChem BioAssay AID602410 (Johns Hopkins Ion Channel Center, 2012).
In all, about 340,000 compounds went through this assay and about 2,800 (0.82%) were called active.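 The calls were made as follows: active = B-score under library mean minus 4 SD, starting fluorescence ratio at most library mean plus 5 SD; inactive = the rest.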 Only a selection was taken, and actives are over-represented in it overall.

Target: Potassium channel subfamily K member 3 (Homo sapiens) (UniProt O14649)
Sequence (O14649 whole entry, looked up): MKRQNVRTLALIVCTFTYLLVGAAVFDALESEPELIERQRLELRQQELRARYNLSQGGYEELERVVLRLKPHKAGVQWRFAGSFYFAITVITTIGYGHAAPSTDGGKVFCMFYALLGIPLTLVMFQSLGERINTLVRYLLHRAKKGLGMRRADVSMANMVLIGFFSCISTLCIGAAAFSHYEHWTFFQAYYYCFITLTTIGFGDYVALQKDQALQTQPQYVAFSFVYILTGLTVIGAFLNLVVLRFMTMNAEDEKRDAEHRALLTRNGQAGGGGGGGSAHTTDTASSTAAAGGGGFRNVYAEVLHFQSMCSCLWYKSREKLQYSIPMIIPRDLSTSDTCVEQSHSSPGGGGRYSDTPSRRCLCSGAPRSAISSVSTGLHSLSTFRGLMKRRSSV
Assay: human KCNK3 channel inhibitors, primary screen, CHO cells, FluxOR thallium flux, B-score (AID 602410);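 as to B-score: more negative B-score means stronger inhibition of thallium flux through KCNK3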
Conditions: FluxOR fluorescence, at 10 µM; active compounds read low

B-score, active:
CSc1nccc(NC(=O)c2ccc(C(C)(C)C)cc2)n1 -10.4
COc1ccc(-c2nc(CCNC(=O)c3ccc(Br)o3)cs2)cc1 -10.2
Cn1nc(-c2ccc(Cl)cc2)c2cc(C(=O)NCc3ccco3)sc21 -13.2
Clc1cccc(-c2nc(NCC3CCCO3)c3ccccc3n2)c1 (centres undefined) -10.2
COc1cc(Cl)c(S(=O)(=O)N2CCN(Cc3ccc4c(c3)OCO4)CC2)cc1Cl -11.5
CN1c2ccc(C=O)c3c(C=O)ccc(c23)N(C)C1(C)C -11.3
COc1ccc(Cl)cc1NC(=O)C(C)N1CCc2ccccc21 (centres undefined) -8.75
CCOC(=O)c1cccc(NC(=O)CN(c2ccc(C)cc2)S(=O)(=O)c2c(C)noc2C)c1 -8.84
O=C(NCCc1c[nH]c2ccccc12)c1cccc(Br)c1 -11.8
COCCNc1cc(-c2ccccc2)nc2cc(-c3cccc(F)c3)nn12 -8.74
CN(CCC(=O)Nc1cc(S(=O)(=O)N(C)C)ccc1Cl)CC(=O)Nc1ccc(F)cc1 -16.6
O=C(O)c1ccc(NN=CC2=C(N3CCOCC3)/C(=C/c3ccccc3)CC2)cc1 -9.13

B-score, inactive:
CCOc1ccc2[nH]c(=O)c(CN(Cc3nnnn3Cc3ccccc3)CC3CCCO3)cc2c1 (centres undefined)
O=[N+]([O-])c1cc2ccccc2nc1-c1ccccc1
COc1ccc2sc(-c3ccc(N(C)C)cc3)c(C#CCO)c2c1
CCCC(C)c1nnc(NC(=O)C2CC(=O)N(c3ccc(OCC)cc3)C2)s1 (centres undefined)
Cc1cccc2cc3c(N)c(C(=O)N4CCCc5ccccc54)sc3nc12
COCc1cc(C(C)=O)ccc1OC
Cc1ccnc(N2C(=O)c3ccccc3C2Nc2ccc3c(c2)OCCO3)c1 (centres undefined)
CCCCCCCC(=O)NC(Nc1ccccc1OC)C(Cl)(Cl)Cl (centres undefined)
CC(C)Nc1nnc(SCC(=O)/C=C2\N(C)c3ccccc3C2(C)C)s1
CCN(CC(=O)NCc1ccc(Cl)cc1)C(=O)CSc1ccccc1
COc1nc(NCc2ccc(Cl)cc2)nc(OC)n1
Cc1cc(=O)oc2c(C)c(OC(C)C(=O)NC3CCN(Cc4ccccc4)CC3)ccc12 (centres undefined)
Cc1ccc(C(=O)OCC(=O)NC(=O)Cc2ccccc2)c(O)c1
COc1ccc(Cl)cc1NC(=O)NCC1CCN(Cc2ccccc2F)CC1
CN(C)S(=O)(=O)c1ccc(NC(=O)COC(=O)Cn2[nH]c(=O)c3ccccc3c2=O)cc1
CC1CCN(S(=O)(=O)c2ccc(NC(=O)C3CC(=O)N(c4ccccc4)C3)cc2)CC1 (centres undefined)
Cc1cccc(C(=O)N2CCN(S(=O)(=O)N3CCCCC3)CC2)c1
O=C(O)c1ccccc1C(=O)NC1=NN(c2ccccc2)CC1
O=C(NCc1cn2ccsc2n1)Nc1cccc(Cl)c1
Cc1ccccc1-c1nc(CS(=O)(=O)CC(=O)NC(C)c2ccccc2)c(C)o1 (centres undefined)
Cc1ccc(C)c(S(=O)(=O)Nc2cccc(-n3cnnn3)c2)c1
CC(O)c1nc2ccccc2n1Cc1ccc([N+](=O)[O-])cc1 (centres undefined)
CC[C@]1(C(=O)OC)[C@H]2C(=O)N(Cc3ccccc3)C(=O)[C@H]2[C@H]2CN=C(SCc3ccc(C#N)cc3)N21
COc1ccc(CC(NC(C)=O)C(=O)N2CCN(C(=O)Nc3cccc(Cl)c3)CC2)cc1OC (centres undefined)
Cc1cc(Br)ccc1NC(=O)c1cnc(N2CCN(c3ccccn3)CC2)c2ccccc12
Cc1ccc(C(C)C)cc1OCC(=O)Nc1ccccc1N1CCCC1
CCOC(=O)C1CCCN(C(=O)C2CCN(S(=O)(=O)c3ccc(Cl)c(C(F)(F)F)c3)CC2)C1 (centres undefined)
O=C(Nc1ccc2c(c1)OCCO2)c1ccc(Cl)c(S(=O)(=O)N2CCCCC2)c1
O=C(COC(=O)Cc1ccccc1F)NCCc1ccccc1
COc1cc(C(=S)NCc2ccccc2)cc(Br)c1O
CC(C)N1CCC(NC(=O)Nc2ccccc2)CC1
CC(=O)OCC(=O)C1(O)CCC2C3CC(C)C4=CC(=O)CCC4(C)C3C(O)CC21C (centres undefined)
O=C(CNS(=O)(=O)c1ccccc1)NCC(=O)OCc1ccccc1F
O=C(c1cc(-c2ccc(O)cc2)on1)N1CCOCC1
COc1cccc(-n2c(=S)sc3c(=O)n(-c4ccccc4OC)c(SCC4OCCO4)nc32)c1
COc1ccccc1CNC(=O)COc1ccc(C)nc1[N+](=O)[O-]
Cc1cc(C)nc(NNC2=CC(=O)CC(C)(C)C2)n1
Cc1ccc(SCC(=O)Nc2nncs2)cc1
O=C(Nc1ccccc1C(=O)N1CCCCC1)c1ccco1
CCOc1ccc(N(C)Cc2cc(=O)oc3ccc(OC)cc23)cc1
Cc1ccccc1CC1(CO)CCCN(C(=O)c2cc(-c3ccccc3)no2)C1 (centres undefined)
O=C(NCCc1ccccc1)c1cccc(NC(=O)c2ccccc2)c1
Cc1ccc(O)c(CNc2nc3ccccc3[nH]2)c1
CN(C)CCN(C(=O)C1CCCCC1)c1nc2cc3c(cc2s1)OCO3
CC(=O)c1ccc(NC(=O)C(C)NCc2ccc(Cl)cc2)cc1 (centres undefined)
CCc1nnc(NC(=O)c2cc(S(=O)(=O)N3CCCCC3)ccc2C)s1
COc1ccccc1N1CCN(C(=O)c2cn(-c3ccccc3)nc2-c2cccnc2)CC1
COc1ccccc1NC(=O)Nc1nc(CC(=O)Nc2ccccc2F)cs1
Cc1ccc(NC(=O)CCCNC(=O)c2ccc(Cl)cc2)cc1S(=O)(=O)N1CCOCC1
O=S(=O)(Nc1ccc(O)c2ccccc12)c1ccc(OC(F)(F)F)cc1
O=C(CC1NCCNC1=O)Nc1ccc(Oc2ccccc2)cc1 (centres undefined)
CC(=O)c1c(Nc2ccccc2)sc(C(=O)c2ccccc2)c1C
